Bioassay records: PubChem, National Center for Advancing Translational Sciences (NCATS)
Shown is part of a subset that was picked to be rich in hits.
Methyltransferases: Primary Screen for Target Class Profiling of Small Molecule Inhibitors of Methyltransferases; calls only at 40 µM; AID 1745853, 2022; purified enzyme, MTase-Glo SAH luminescence; stronger effect = lower value; 3.9% of 25,000 active; call rule not given here
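Each enzyme was reacted with SAM and its substrate, with compounds tested once at 40 uM; SAH formed was read by MTase-Glo luminescence.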
The depositor's hits bear a star; i = inactive; + = active, no number; ! = not active in a repeat. % is set by controls: 0 for no effect and ±100 for the full control effect.

SMILES | Methyltransferases
COc1ccc(C(=O)C2CCN(CC(=O)N(Cc3nc4c(c(=O)[nH]3)COCC4)CC3CC3)CC2)cc1 | i
Cc1ccc(C(=O)Cn2nc3n(C(C)C)c(=O)c4ccc(C(=O)NC5CCCCC5)cc4n3c2=O)c(C)c1 | i
COc1ccc(OC)c(CCNC(=O)Cn2ccc3cc(S(=O)(=O)N4CCCC4)ccc32)c1 | i
CCN(Cc1nccn1C)C(=O)c1ccc(N2CCC(COC)C2)nc1 (centres undefined) | i
Cc1coc2c1C(=O)C(=O)c1c-2ccc2c1CCCC2(C)C | +
CC1=CC(=O)CC(C)(C)C1CCC(C)OC1OC(COC(=O)c2cc(O)c(O)c(O)c2)C(O)C(O)C1O (centres undefined) | +
Cc1cc(=O)oc2cc(CN(C)CC(C)N3CCOCC3)ccc12 (centres undefined) | i
CC1(CO)CC[C@]2(C(=O)O[C@@H]3O[C@H](CO)[C@@H](O)[C@H](O)[C@H]3O)CC[C@]3(C)C(=CCC4[C@@]5(C)CC[C@H](O[C@@H]6O[C@H](C(=O)O)[C@@H](O)[C@H](O)[C@H]6O)C(C)(C)C5CC[C@]43C)C2C1 (some centres undefined) | i
CN1C(=O)Cc2cc(S(=O)(=O)NCCN3CCN(c4ccccc4F)CC3)ccc21 | i
COc1ccccc1NS(=O)(=O)c1cc2c(cc1Cl)n(C)c(=O)n2C | i
CC(C)n1nc(-c2ccc3oc(N)nc3c2)c2c(N)ncnc21 | i
O=c1[nH]c2ccccc2n1Cc1ccccc1Cl | i
CN1C(=O)c2cc(C(=O)NCCCc3ccccc3)nn2CC1(C)C(=O)NC1CCCC1 (centres undefined) | i
CCCN1C(=O)c2c(C(=O)NCc3ccc(C)cc3)ncn2CC1(C)C(=O)NC1CCCC1 (centres undefined) | i
COc1ccc(CCO[C@@H]2O[C@H](CO[C@@H]3OC[C@H](O)[C@H](O)[C@H]3O)[C@@H](O)[C@H](O)[C@H]2O)cc1 | +
Cc1nc(-c2c3n(c(=O)n(CC#N)c2=O)CCCCC3)no1 | i
CN(C)CCc1c[nH]c2ccc(C[C@H]3COC(=O)N3)cc12 | i
CCCC(=O)N(c1ccc(OCC)cc1)S(=O)(=O)c1ccc2c(c1)n(C)c(=O)n2C | i
Cc1ccc(N2C(=O)c3cc4sccc4n3CC2(C)C(=O)NC2CCCCCC2)c(C)c1 (centres undefined) | i
CN1C(=O)c2cc(C(=O)NCc3ccc4c(c3)OCO4)nn2CC1(C)C(=O)NCc1ccc(F)cc1 (centres undefined) | i
CC1(C(=O)NC2CCCC2)Cn2c(ccc2-c2ccco2)C(=O)N1Cc1ccccc1Cl (centres undefined) | i
Cc1ccc(C)c(N2C(=O)c3cc(C(C)(C)C)nn3CC2(C)C(=O)NCc2ccccc2)c1 (centres undefined) | i
CC1(C(=O)NC2CCCCC2)Cn2c(nc3ccccc32)C(=O)N1Cc1cccnc1 (centres undefined) | i
CN1C(=O)c2cc(C(=O)NCCCN3CCCCC3)nn2CC1(C)C(=O)NCc1ccccc1 (centres undefined) | i
OC[C@H]1O[C@@H](OC(CCCCc2ccc(O)cc2)CCc2ccc(O)cc2)[C@H](O[C@@H]2OC[C@](O)(CO)[C@H]2O)[C@@H](O)[C@@H]1O (some centres undefined) | i
SMILES | Methyltransferases
CC(C)=CCC/C(C)=C/CO[C@@H]1O[C@H](CO[C@@H]2OC[C@](O)(CO)[C@H]2O)[C@@H](O)[C@H](O)[C@H]1O | i
Cc1c(Cl)cccc1N1C(=O)c2cc3occc3n2CC1(C)C(=O)NC1CCCCCC1 (centres undefined) | i
COc1cccc(CN2C(=O)c3cc4sccc4n3CC2(C)C(=O)NC2CCC(C)CC2)c1 (centres undefined) | i
CC(=O)Nc1c2n(c3ccccc13)CC(C)(C(=O)NC1CCCCC1)N(Cc1ccco1)C2=O (centres undefined) | i
O=C(c1ccccc1)c1ccc2nc(NC(=O)c3csc(C4CCN(c5ncnc6ccsc56)CC4)n3)[nH]c2c1 | +
CN(C)c1cc(N2CCCC(NC(=O)C3CCC3)C2)ncn1 (centres undefined) | i
CCCNC(=O)CCc1ccnc(N2CCCC2)c1 | i
COc1ccc(Cl)cc1S(=O)(=O)NC1COc2c(cccc2OC)C1 (centres undefined) | i
O=C(O)c1cc(O)c2cccc(O)c2c1O[C@@H]1O[C@H](CO)[C@@H](O)[C@H](O)[C@H]1O | +
Cc1cccc(CSc2nnc3n(CC(C)C)c(=O)c4cc(F)ccc4n23)c1 | i
COCCNC(=O)c1cc2n(n1)CC(C)(C(=O)NCCC(C)C)N(C)C2=O (centres undefined) | i
CN(C)CCCCCCNC(=O)c1cccc(-c2cc(O)c3ncccc3c2)c1 | +
Cc1cccc(CN2C(=O)c3cc4ccccc4n3CC2(C)C(=O)NCc2ccccc2)c1 (centres undefined) | i
COc1ccc(CCNC(=O)CCCc2nnc3n4nc(C)nc4c4ccccc4n23)cc1OC | i
CN(C)[C@@H]1CCc2[nH]c3ccc(NC(=O)c4ccc(F)cc4)cc3c2C1 | +
CCOC(=O)c1cc2n(n1)CC(C)(C(=O)NCc1ccc(F)cc1)N(Cc1cccc(OC)c1)C2=O (centres undefined) | i
C=CC[N+]1([C@H]2C[C@H]3[C@@H]4CC[C@H]5C[C@H](OC(C)=O)[C@@H](N6CCCCC6)C[C@]5(C)[C@H]4CC[C@]3(C)[C@H]2OC(=O)CC)CCCCC1 | +
Cc1cccc(Cn2nc3n(C)c(=O)c4ccc(C(=O)NC5CCCCC5)cc4n3c2=O)c1 | i
CCOc1ccccc1NC(=O)Nc1cccc(-c2ccc(N3CCCC3)nn2)c1 | i
CCc1cc(Nc2nccc(-c3c(-c4ccc(OC)c(C(=O)Nc5c(F)cccc5F)c4)nc4ccccn34)n2)c(OC)cc1N1CCC(N2CCN(S(C)(=O)=O)CC2)CC1 | +
O=C(O)CCc1cccc(O[C@@H]2O[C@H](CO)[C@@H](O)[C@H](O)[C@H]2O)c1O | +
CN(C)C1CCCN(C(=O)c2csc3c2CCCC3)CC1 (centres undefined) | i
COc1c2c(c(C)c3c1C(=O)OC3)O[C@@]1(C)CC(O)C(C(C)(C)O)[C@](C)(CCC(=O)O)[C@H]1C2 (some centres undefined) | i
O=C(CCCc1nnc2n3nc(-c4ccccc4)nc3c3ccccc3n12)N1CCN(Cc2ccccc2)CC1 | i
C=C[C@H]1[C@H](O[C@@H]2O[C@H](CO)[C@@H](O)[C@H](O)[C@H]2O)OC=C(C(=O)OC)[C@H]1C[C@@H]1N[C@H](C(=O)O)Cc2c1[nH]c1ccccc21 | i
SMILES | Methyltransferases
c1ccc(-c2nnc([C@H]3CCN(C4CCC4)C3)o2)cc1 | i
COC(=O)c1ccc2c(=O)[nH]c3c(C(=O)NCc4ccc5c(c4)OCO5)sc(=S)n3c2c1 | i
C=C(C)C(=O)OC1CC(CO)CCC/C(CO)=C/C2OC(=O)C(=C)C21 (centres undefined) | i
CCOC(=O)c1ccc(NS(=O)(=O)c2ccc3c(c2)n(C)c(=O)n3C)cc1 | i
CC[n+]1c(/C=C/C=C2/N(C)c3ccccc3C2(C)C)sc2ccccc21 | +
O=C(c1ccc2c(=O)nc3c(-c4ccccc4F)n[nH]n3c2c1)N1CCN(c2ccccc2)CC1 | i
c1ccc(CN(Cc2nc(-c3ccccn3)no2)CC2CC2)cc1 | i
Cc1cnc(CCNS(=O)(=O)c2cccc(F)c2)n1Cc1ccccc1 | i
CCCOc1ccc(CN2C(=O)c3cc4oc(C)cc4n3CC2(C)C(=O)NC2CCCCCC2)cc1 (centres undefined) | i
CCC1c2cccn2-c2sc3c(c2CN1C(=O)Nc1cc(OC)ccc1OC)CCCC3 (centres undefined) | i
Cc1ccc(S(=O)(=O)/C=C/C#N)cc1 | +!
